Screening data as filed in PubChem.
Many of the other results were omitted from the sample, so hits are more common in it than they were.
Pf apPOL inh: Pf-apPOL DNA polymerase inhibition | Recombinant Pf-apPOL, molecular beacon fluorescence, 1.5 h | inhibition, % at 10 µM | actives 0.25% (n = 210,000)
mHTT-CaM PPI inh: mHTT-calmodulin interaction abrogation; P42858; AlphaScreen His-mHTT/GST-CaM binding, luminescence; inhibition, % at 15 µM; actives 3.6% (n = 190,000); AID 1671202;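 also: 0% = both proteins with DMSO and 100% = one protein alone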
An asterisk follows results filed as active; nt = no result given. Rule as the data show it: active = inhibition above about 50%; inactive = the rest.

SMILES | Pf apPOL inh | mHTT-CaM PPI inh
Cc1ccnc(Nc2ccc(NCCNC(=O)c3c(F)cccc3F)nn2)c1 | -6 | 100*
COCCCNC(=O)C1CCCN(c2ncc(-c3ccc(C)cc3)cn2)C1 (stereo unspecified) | -2 | -6
Cc1ccc(C(=O)N2N=C(c3ccc(Br)cc3)CC2c2ccco2)cc1 (stereo unspecified) | -3 | 78*
COc1ccc(N=C2NC(=O)/C(=C\c3ccc(Cl)cc3)S2)cc1 | -9 | 4
O=C1C=CC(=Nc2ccc(Br)cc2)C=C1 | -5 | 87*
COc1cc(/C=C(\C#N)c2nc(-c3ccc(Br)cc3)cs2)ccc1O | -2 | 3
COc1cccc(Nc2ccccc2C)c1 | -3 | 15
Cc1cc(C)n(-c2nnc(N)nn2)n1 | nt | 2
C=CCc1cc(OC)c(O)c(-c2cc(CC=C)cc(OC)c2O)c1 | 2 | 61*
CC1CCc2cc(F)cc3c(O)c(C(=O)NCCN4CCOCC4)c(=O)n1c23 (stereo unspecified) | -83 | 26
COc1cc(NCc2ccccc2Cl)cc(OC)c1 | 3 | 75*
CCNC(=O)Nc1cc(C)ccc1N1CCCN(Cc2cc(F)ccc2F)C1=O | -3 | -3
CC(C)CN(CC(C)C)S(=O)(=O)c1ccc(C(=O)Nc2nc(-c3ccccn3)cs2)cc1 | -4 | 52*
c1ccc(C2=NC(c3ccccc3)(c3ccccc3)c3ccccc3N2)cc1 | nt | 61*
Cc1ccc(-c2ccccc2N)o1 | -1 | 19
Fc1ccccc1-c1nc(-c2cccc(-c3ccn[nH]3)c2)no1 | 2 | 9
Cc1ccc(/C=C(\C#N)c2nc(-c3ccc(Br)cc3)cs2)o1 | -1 | 14
CCCCCc1cc(=O)oc2c(C(CCN3CCCCC3)c3ccc(OC)cc3)c(OC)cc(OC)c12 (stereo unspecified) | -19 | 100*
CCNC(=O)c1cccc2c1CCN2C(=O)CC | 0 | 100*
O=c1c2c(nc(SCc3ccc([N+](=O)[O-])cc3)n1-c1ccc(F)cc1)CCS2 | -6 | -2
Cc1cccc(CN2CCN(C3CCN(C(=O)NCCc4ccccc4)CC3)C2=O)c1 | -6 | 23
COc1ccc(-n2nc(C(=O)Nc3cc(OC)c(OC)c(OC)c3)c3ccccc3c2=O)cc1 | -6 | 24
COc1ccc(N2C(=O)NC(=O)/C(=C\c3cc(C)n(-c4ccccc4)c3C)C2=O)cc1 | -3 | 46
COc1ccc(N2CCN(CC(O)COCC34CC5CC(CC(C5)C3)C4)CC2)cc1 (stereo unspecified) | -7 | 70*
Nc1ccc(-c2nc3ccccc3n2CCOc2ccccc2)cc1 | 11 | 37
SMILES | Pf apPOL inh | mHTT-CaM PPI inh
CCOc1ncccc1C(=O)Nc1ccc(Cl)cc1 | -4 | -12
Cc1cccc(Nc2nccc(C3CCCN(C(=O)c4ccoc4)C3)n2)c1 (stereo unspecified) | 1 | 29
Cc1cccc(C2=NN(c3ccccc3)[C@H](CO)[C@H]2C)c1 | -4 | -5
O=C(NC(c1ccc([N+](=O)[O-])cc1)c1cc(Cl)c2cccnc2c1O)c1cccnc1 (stereo unspecified) | -9 | 53*
O=C1C(NS(=O)(=O)c2ccccc2)=CC(=NS(=O)(=O)c2ccc(F)cc2)c2ccccc21 | -5 | 5
CCn1c(=O)c2c(ncn2Cc2cccc(C)c2)n(-c2cccc(F)c2)c1=O | 4 | 5
CCOc1ccc(CCNC(=O)C2CC(=O)N(c3ccc(F)c(Cl)c3)C2)cc1OCC (stereo unspecified) | -2 | 8
O=C1N=C(N2CCOCC2)S/C1=C\c1ccccc1 | 2 | 4
Cc1ccc(-c2noc(CCN3CCN(C)CC3)n2)cc1 | 4 | -7
CCN(C)c1ccc(/C=C(\C#N)c2[nH]nc(N)c2C#N)cc1 | -3 | 29
Cc1nc(N)sc1-c1csc(Nc2ccc([N+](=O)[O-])cc2)n1 | -5 | 99*
CCOC(CN(Cc1ccc(OC)c(OS(=O)(=O)c2ccc(C)cc2)c1)S(=O)(=O)c1ccc(C)cc1)OCC | -3 | nt
Cc1ccnc(SCc2cc(=O)c(OC(=O)C(C)(C)Oc3ccc(Cl)cc3)co2)n1 | 2 | 99*
O=c1[nH]cc(Cc2ccc(O)cc2)c(=O)[nH]1 | 4 | 4
O=C(NNC(=O)C(F)(F)Sc1ccccc1)c1ccsc1 | 54* | nt
Cn1c(=O)c(NCCCN2CCCc3ccccc32)nc2ccncc21 | 12 | 60*
Cc1noc(C)c1CCC(=O)Nc1cccc(-c2ccc(N3CCCC3)nn2)c1 | -8 | 27
Cn1cnnc1C1CCCCN1C(=O)Cc1c[nH]c2ccccc12 (stereo unspecified) | 91* | 4
O=S(=O)(Nc1ccc(F)cc1F)c1ccc2[nH]c3c(c2c1)CCCC3 | -2 | 91*
CCC(C)C(=O)N1CCc2c(nc3cc(-c4ccccc4Cl)[nH]n3c2=O)C1 (stereo unspecified) | 1 | 6
COc1ccc(C2Oc3ccc(Cl)cc3C3CC(c4ccco4)=NN32)cc1 (stereo unspecified) | -16 | 37
CC(C)c1cc(C2CCCN2C(=O)Cc2cccc(Cl)c2)on1 (stereo unspecified) | 4 | -4
COc1cccc(C(=O)Nc2c3c(nn2-c2cccc(C)c2)CSC3)c1OC | -2 | 0
O=C1NC2(CCN(Cc3ccc(Cl)cc3)CC2)N=C1c1ccccc1 | -3 | 55*
CCOc1cccc2cc(C(=O)Nc3ccccc3)c(=Nc3ccc(C(=O)O)cc3)oc12 | 2 | -7
SMILES | Pf apPOL inh | mHTT-CaM PPI inh
C=CCN1C(=O)/C(=C/c2ccccc2O)SC1=Nc1ccccc1 | -6 | 49
CCN(CC)c1nc(C)nc2sc(C(=O)Nc3cc(OC)c(OC)c(OC)c3)c(C)c12 | -4 | 51*
CC1=NOC(=O)/C1=C/c1ccc(-c2ccc(Cl)cc2)o1 | -6 | 64*
COc1ccc(C(C[N+](=O)[O-])c2c(O)cc(C)oc2=O)cc1 (stereo unspecified) | 1 | 6
C=CCNC(=O)C(=O)Nc1cc(OC)ccc1OC | -7 | -4
O=C1N=C(N2CCOCC2)S/C1=C/C1=Cc2ccccc2OC1 | -5 | 52*
CCn1ccc(C(=O)N2CCCC(c3noc(-c4ccccc4OC)n3)C2)n1 (stereo unspecified) | -4 | 7
COc1ccc(S(=O)(=O)Nc2cc(S(=O)(=O)c3ccc(OC)cc3)c(O)c(C)c2C)cc1 | -3 | 12
CN1C(=O)C(CC(=O)N2CCCCCC2)Sc2ncccc21 (stereo unspecified) | 0 | -7
COc1ccc(C(=O)N2CCc3nc4cc(-c5ccccc5)[nH]n4c(=O)c3C2)c(OC)n1 | -1 | -3
CCCOc1cn(-c2ccc(F)cc2)nc1C(=O)NCc1ccc2c(c1)OCO2 | -31 | 6
CCOc1cc([N+](=O)[O-])cc(C=Nc2cccc(-c3nc4ccccc4o3)c2)c1O | 0 | 22
CCSc1sccc1C1C(C#N)=C(N)N(c2ccc([N+](=O)[O-])cc2)C2=C1C(=O)CCC2 (stereo unspecified) | 1 | 32
Cc1ccccc1CC(=O)NC1CCc2[nH]c3c(C)cccc3c2C1 (stereo unspecified) | 13 | 29
COc1ccc(C(=O)C=Cc2ccc(OC)c(OC)c2)c(O)c1 | -3 | 50*
COc1ccc(NC(=O)Nc2nnc(CSCc3ccccc3F)s2)cc1 | -5 | -1
CN(C)c1ccc2[nH]c3c(C(=O)O)cc(=O)c(=O)c=3oc2c1 | nt | 67*
O=C(NC(c1ccccc1)c1ccccc1)c1ccccn1 | 8 | -20
CCOc1ccc(-c2[nH]nc3c2C(c2cn[nH]c2-c2ccc(F)cc2)C(C#N)=C(N)O3)cc1 (stereo unspecified) | -6 | 41
